# This excerpt belongs to a sample that is enriched for hits.
# PRC2 inh: EZH2 (human) methyltransferase inhibition. PRC2 H3K27 methylation, DELFIA TRF, 1 h. 57,000 tested, 0.35% active. inhibition, % at 12.5 µM. Q15910;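 active = mean inhibition of replicates at least 50% and every single replicate also reaching 50%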;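 also: dimethyl H3K27 on biotinylated H3 21-44 peptide detected by antibody; plate controls were median neutral control wells for no effect and median positive control wells for full effect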
# Target sequence (Q15910 whole entry, looked up): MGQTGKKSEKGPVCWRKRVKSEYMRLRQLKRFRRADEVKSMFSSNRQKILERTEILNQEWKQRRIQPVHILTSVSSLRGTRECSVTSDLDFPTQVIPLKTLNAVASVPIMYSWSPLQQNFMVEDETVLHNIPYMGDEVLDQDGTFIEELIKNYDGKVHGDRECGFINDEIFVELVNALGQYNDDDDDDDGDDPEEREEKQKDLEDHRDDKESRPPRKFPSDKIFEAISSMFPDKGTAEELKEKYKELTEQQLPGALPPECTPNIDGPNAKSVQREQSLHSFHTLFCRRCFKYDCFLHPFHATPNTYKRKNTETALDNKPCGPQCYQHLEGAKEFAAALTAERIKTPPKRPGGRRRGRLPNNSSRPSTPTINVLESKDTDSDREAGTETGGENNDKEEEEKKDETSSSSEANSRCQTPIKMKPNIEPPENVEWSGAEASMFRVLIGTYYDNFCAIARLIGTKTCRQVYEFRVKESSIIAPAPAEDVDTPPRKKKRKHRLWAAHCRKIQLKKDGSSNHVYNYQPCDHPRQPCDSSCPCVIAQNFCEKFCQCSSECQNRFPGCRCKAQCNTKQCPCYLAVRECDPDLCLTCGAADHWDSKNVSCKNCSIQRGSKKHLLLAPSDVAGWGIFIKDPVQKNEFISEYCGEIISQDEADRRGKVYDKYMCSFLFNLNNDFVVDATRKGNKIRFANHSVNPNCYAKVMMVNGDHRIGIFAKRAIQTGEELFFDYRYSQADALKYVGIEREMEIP
# * hit, by the source's call.
SMILES,PRC2 inh
CN1CCN(C(=O)C[C@@H]2CC[C@@H](NS(=O)(=O)c3cccc(F)c3)[C@H](CO)O2)CC1,12
CC1OC(Oc2cc(O)c3c(=O)c(OC4OC(CO)C(O)C(O)C4OC4OC(C)C(O)C(O)C4O)c(-c4ccc(O)cc4)oc3c2)C(O)C(O)C1O (configuration not stated),-12
CN(C(=O)CCCOc1ccc2[nH]c(=O)ccc2c1)C1CCCCC1,11
C[C@H](CO)N1C[C@H](C)[C@H](CN(C)S(=O)(=O)c2cn(C)cn2)OCc2ccccc2-c2c(n(C)c3ccccc23)C1=O,-5
COC(=O)C1=CO[C@@H](O[C@@H]2O[C@H](CO)[C@@H](O)[C@H](O)[C@H]2O)[C@H]2[C@@H]1[C@H](OC(C)=O)C[C@]2(C)O,-12
C[C@@H]1CN([C@@H](C)CO)S(=O)(=O)c2ccc(C3=CCCCC3)cc2O[C@@H]1CN(C)Cc1cncnc1,-11
COc1cc(-c2oc3cc(O)cc(O)c3c(=O)c2OC2OC(CO[C@@H]3O[C@@H](C)[C@H](O)[C@@H](O)[C@H]3O)C(O)C(O)C2O)ccc1O (some centres not stated),23
CCCC(=O)Nc1ccc2c(c1)OC[C@H](C)N(Cc1cncnc1)C[C@@H](C)[C@@H](OC)CN(C)C2=O,9
Cc1ccc(S(=O)(=O)N(CC(=O)O)CC(=O)O)cc1,8
CCCNC(=O)Nc1ccc2c(c1)OC[C@H](C)N(C(C)=O)C[C@H](C)[C@H](OC)CN(C)C2=O,15
CCN(CC)c1ccc(/C=N/NC(=O)c2ccc(C(=O)NO)cc2)c(O)c1,-1
COc1cc(O[C@@H]2O[C@H](CO)[C@@H](O)[C@H](O)[C@H]2O)c2c(=O)cc(-c3ccccc3)oc2c1OC,-9
O=C1C[C@@H](c2ccccc2)Oc2cc(O)cc(O)c21,-14
C[C@H]1O[C@@H](O[C@H]2CC[C@@]3(C)C(CC[C@]4(C)C3CC=C3C5CC(C)(C)CC[C@]5(C(=O)O)CC[C@]34C(=O)O)C2(C)C)[C@H](O)[C@@H](O)[C@H]1O (some centres not stated),3
C[C@H](CO)N1C[C@H](C)[C@H](CN(C)C(=O)c2cnccn2)Oc2cc(C#CC3CC3)ccc2S1(=O)=O,-14
COc1ccc(C#Cc2ccc3c(c2)[C@]2(C(=O)N3)[C@H](c3ccccc3OCCO)N3[C@H](c4ccccc4)[C@H](c4ccccc4)OC(=O)[C@H]3[C@@H]2C(N)=O)cc1,-38
CCCN(C)C[C@@H]1OCCCC[C@@H](C)Oc2ccc(NC(=O)NC3CCCCC3)cc2C(=O)N([C@H](C)CO)C[C@@H]1C,-2
COc1ccccc1S(=O)(=O)N(C)C[C@@H]1OCc2cnnn2CCCC(=O)N([C@H](C)CO)C[C@H]1C,7
C[C@@H]1CN([C@@H](C)CO)C(=O)c2cc(NS(=O)(=O)c3cccs3)ccc2O[C@@H]1CN(C)Cc1ccccc1,1
CO[C@@H]1CN(C)C(=O)c2ccc(NC(=O)C3CC3)cc2OC[C@@H](C)N(C(=O)C2CCOCC2)C[C@H]1C,1
C[C@H]1CN([C@@H](C)CO)C(=O)c2cc(NS(=O)(=O)c3cccs3)ccc2O[C@@H]1CN(C)Cc1ccc(-c2ccccc2)cc1,72*
Cc1ccc(F)c(NC(=O)CSc2ncn(-c3ccccc3)n2)c1,7
CN(CC(=O)Nc1cccc(Cl)c1)S(=O)(=O)c1ccc2ccccc2c1,42
Nc1c(S(=O)(=O)O)cc(Nc2ccc(Cl)cc2)c2c1C(=O)c1ccccc1C2=O,68*
COc1ccccc1NC(=O)N[C@@H]1C=C[C@@H](CC(=O)N[C@H](C)c2ccccc2)O[C@@H]1CO,5
SMILES,PRC2 inh
CS(=O)(=O)N(CC(=O)Nc1ccc(Cl)c(C(F)(F)F)c1)c1cccc(C(F)(F)F)c1,22
Nc1c(S(=O)(=O)O)cc(Nc2cccc3ccccc23)c2c1C(=O)c1ccccc1C2=O,82*
COc1ccc(C#Cc2cnc3c(c2)C(=O)N([C@H](C)CO)C[C@H](C)[C@H](CN(C)C(C)=O)O3)cc1,-17
C[C@H]1CN([C@@H](C)CO)C(=O)c2cc(C#CCN(C)C)cnc2O[C@@H]1CN(C)Cc1ccccc1,-16
COc1ccc(-n2c(C)c(C(C)=O)c3cc(OCC(N)=O)ccc32)cc1,24
CCCCCCCCCCC(C)(C)C(=O)Nc1c(OC)cc(OC)cc1OC,85*
COc1cc2c(=O)c(-c3ccc(O)cc3)coc2cc1O[C@@H]1O[C@@H](C)[C@H](O)[C@@H](O)[C@H]1O,-20
Cc1ccc(/C=C/c2ccc(=O)n(Cc3ccccc3Cl)n2)cc1,70*
O=C(O)c1c(Sc2ccccc2)c2cc(Cl)ccc2n1Cc1ccc(Cl)cc1,64*
CC(=O)c1cc(C)c(O)c(COC2OC(CO)C(O)C(O)C2O)c1O (configuration not stated),18
O=C(O)CC(CCc1ccccc1)OC1OC(CO)C(O)C(O)C1O (configuration not stated),98*
Cc1ccc(S(=O)(=O)NCC[C@H]2CC[C@H](NC(=O)C3CCOCC3)[C@@H](CO)O2)cc1,9
Clc1ccc(OCCCCSc2ncccn2)cc1,28
O=C(NO)c1ccc(C(=O)N/N=C/c2cccc(O)c2O)cc1,76*
COc1ccc2c(=O)ccoc2c1,8
